Test results reported in PubChem BioAssay.
Results filed as inconclusive are left out. The source made the active and inactive calls.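 The calls were made as follows, unless noted: active = percent response above 42, roughly 3 SD of non-fluorescent test compounds; inactive = the rest.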

Experiments:
[1] = yeast TOR pathway RPL19A-GFP modulators, primary screen, cell-based, S. cerevisiae, multiplex flow cytometry (AID 1862; in the data active = percent of DMSO control GFP below about 86%;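 also: lower values mimic rapamycin by blocking the RPL19A rise seen in DMSO cells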); details: S. cerevisiae RPL19A-GFP strain, flow cytometry fluorescence, 3 h; at 10 µM; stronger effect = lower value
[2] = modulators of MEP2-GFP levels in yeast, primary screen, S. cerevisiae, multiplex flow cytometry (AID 1867;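 active = GFP response, as percent of the DMSO control, above the screen-wide mean plus 3 SD, about 139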;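 also: median GFP channel fluorescence of barcode-gated MEP2-GFP cells measured by flow cytometry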); details: S. cerevisiae MEP2-GFP strain, 3 h, at 10 µM, stronger effect = higher value, 100% means same as DMSO wells
[3] = modulators of CIT2-GFP expression in yeast, primary screen, S. cerevisiae, GFP fusion, multiplex flow cytometry (AID 1870;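 active = percent response above a set limit, the screen-wide mean plus 3 SD, cut at about 130% in these data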;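 also: barcoded CIT2-GFP strain pooled with four other GFP strains with rapamycin as positive control; median GFP fluorescence per well over plate mean of DMSO wells so 100% = DMSO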); details: 3 h, at 10 µM, stronger effect = higher value
[4] = modulators of LAP4-GFP expression in yeast, primary screen, S. cerevisiae, multiplex flow cytometry (AID 1873;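 active = GFP signal, as percent of the solvent control, above the screen mean plus 3 SD, about 149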); details: 3 h, at 10 µM, stronger effect = higher value
[5] = modulators of AGP1-GFP expression in yeast TOR pathway, primary screen, cell-based, multiplex flow cytometry, S. cerevisiae (AID 1887;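 active = GFP signal above the screen-wide mean plus 3 SD, that is over about 124.5% of the solvent control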;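 also: AGP1-GFP fusion strain of S. cerevisiae within a five-strain barcoded multiplex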); details: 3 h, at 10 µM, stronger effect = higher value
[6] = inhibitors of CD8+ T cell-vesicle binding, pilot screen, LFA-1/ICAM-1 modulator project, MLPCN validation set, flow cytometry (AID 2523;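 active = response below a set limit, under 55% cells CD8-positive and vesicle-bound, and CD8 cells' 90th-percentile brightness under 279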;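 as to vesicle binding response: mean PE anti-B7-1 fluorescence of CD8+ cells relative to row control; 100% = QL9-loaded vesicles with DMSO vehicle in the same plate row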); details: 2C mouse CD8+ T cells, at 7 µM, stronger effect = lower value; double positive events: measured here: CD8+/vesicle+ event percentage
[7] = molecular target: Integrin beta-1 (Homo sapiens) + Integrin alpha-4 (Homo sapiens) (UniProt P13612+P05556); assay: inhibition of HUTS-21 binding to VLA-4, pilot screen, VLA-4 allosteric modulator project, U937 cells, HUTS-21 mAb, flow cytometry, validation set (AID 2674;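 active = inhibition above 50%, about 3 SD of the validation set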;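 also: antibody binding induced by the VLA-4 ligand LDV present at three times its Kd; 0% = LDV ligand with antibody and no compound and 100% = antibody without LDV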); details: HUTS-21 LIBS mAb binding, at 6.7 µM, stronger effect = higher value, binding induced by LDV ligand
[8] = superoxide lowering in aged yeast cells, pilot screen, validation compound set (AID 2706;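 active = superoxide response below 65% of plate, a cut near 3 SD across the whole screen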;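 also: yeast exposed to compound for one week at 30 degrees C before staining; 100% = mean of all compound wells on the same plate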); details: S. cerevisiae aging, superoxide DHE fluorescence; at 10 µM; stronger effect = lower value
[9] = molecular target: Beta-adrenergic receptor kinase 1 (Homo sapiens) (UniProt P25098); assay: GRK2 binders displacing RNA aptamer, biochemical, validation, human GRK2, bead flow cytometry (AID 488806;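 active = aptamer binding inhibition above 30%, about 3 SD of noise from non-fluorescent compounds; inactive = inhibition at or below 30%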); details: bead-bound GRK2, FAM-aptamer displacement, at 10 µM, stronger effect = higher value
[10] = molecular target: Beta-2 adrenergic receptor (Homo sapiens) (UniProt P07550); assay: beta2AR agonists driving receptor internalization, pilot screen, cell-based, FAP fluorogen, flow cytometry, validation set (AID 504459); details: Am2.2-beta2AR cells, FAP surface receptor flow cytometry; at 10 µM; stronger effect = higher value;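 also: agonist-driven loss of surface beta2AR via internalization measured by FAP dye flow cytometry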
[11] = molecular target: AP-2 complex subunit beta (Homo sapiens) (UniProt P63010); assay: inhibitors of arrestin peptide binding to AP2, pilot screen, biochemical, validation set, GST-AP2 beads, flow cytometry (AID 504541;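 active = inhibition above 54%, about 3 SD of non-fluorescent compounds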;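 also: AP2 carries R879A mutation and is captured from E. coli lysate; bead-bound FITC arrestin peptide fluorescence measuring arrestin peptide binding to AP2; 0% = DMSO wells and 100% = excess unlabeled arrestin peptide control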); details: FITC arrestin peptide, at 10 µM, stronger effect = higher value, AP2 beta2 appendage fragment, R879A mutant
[12] = yeast V-ATPase proton transport modulators, S. cerevisiae, pHLuorin, HTS validation (AID 504600; in the data active = response above about 15%;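 also: plate controls were DMSO for no effect and reference compound for full effect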); details: S. cerevisiae pHLuorin cytosolic pH, at 10 µM, stronger effect = higher value
[13] = system: anti-desmoglein-3 scFv antibody binding to human DSG3; assay: inhibitors of anti-DSG3 scFv binding to DSG3, pilot screen, biochemical, validation compound set, bead-based, flow cytometry (AID 588368;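 active = binding below the plate cutoff, the plate median minus 3 SD, with a reading above zero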;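 also: signal is the median channel fluorescence of bead-bound GFP antibody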); details: Protein G beads, DSG3-Fc, scFv-GFP binding, at 10 µM, stronger effect = lower value
[14] = inhibitors of fungal efflux pumps CDR1, CDR2, MDR1, pilot screen, validation compound set, multiplex, phenotypic (AID 588506;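 active = efflux inhibition above 0.42, the validation set average plus 4 SD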;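 also: Nile Red retained in cells so higher fluorescence means more efflux inhibition; 0 = negative control wells and 1 = enniatin B 25 µM full block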); details: S. cerevisiae pump-expressing triplex, Nile Red efflux flow cytometry; at 10 µM; stronger effect = higher value; the pumps come from Candida albicans
[15] = molecular target: ATP-binding cassette sub-family B member 6 (Homo sapiens) (UniProt Q9NP58); assay: ABCB6 transporter inhibitors, pilot screen, K562-ABCB6 cells, flow cytometry, validation set (AID 588550;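 active = inhibition above the screen-wide mean plus 3 SD, about 51%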;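 also: 0% = DMSO wells and 100% = benzethonium chloride 70 µM positive control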); details: K562-ABCB6 porphyrin accumulation, 1 h, at 10 µM, stronger effect = higher value
[16] = promoters of myeloid differentiation in arrested cells, primary screen, cell-based, GFP/MAC1 double positive, flow cytometry, validation set (AID 588685;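 active = differentiation response of at least 50%, scaled between solvent and reference control, from cells with both markers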;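 also: compound exposure lasts four days before antibody staining and flow analysis; 0% = DMSO wells and 100% = 5 µM fulvestrant positive control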); details: ER-HoxA9 marrow cells, stronger effect = higher value, normalized: vehicle 0, fulvestrant 100

Sequence of Beta-adrenergic receptor kinase 1 (Homo sapiens) (P25098 whole entry, looked up): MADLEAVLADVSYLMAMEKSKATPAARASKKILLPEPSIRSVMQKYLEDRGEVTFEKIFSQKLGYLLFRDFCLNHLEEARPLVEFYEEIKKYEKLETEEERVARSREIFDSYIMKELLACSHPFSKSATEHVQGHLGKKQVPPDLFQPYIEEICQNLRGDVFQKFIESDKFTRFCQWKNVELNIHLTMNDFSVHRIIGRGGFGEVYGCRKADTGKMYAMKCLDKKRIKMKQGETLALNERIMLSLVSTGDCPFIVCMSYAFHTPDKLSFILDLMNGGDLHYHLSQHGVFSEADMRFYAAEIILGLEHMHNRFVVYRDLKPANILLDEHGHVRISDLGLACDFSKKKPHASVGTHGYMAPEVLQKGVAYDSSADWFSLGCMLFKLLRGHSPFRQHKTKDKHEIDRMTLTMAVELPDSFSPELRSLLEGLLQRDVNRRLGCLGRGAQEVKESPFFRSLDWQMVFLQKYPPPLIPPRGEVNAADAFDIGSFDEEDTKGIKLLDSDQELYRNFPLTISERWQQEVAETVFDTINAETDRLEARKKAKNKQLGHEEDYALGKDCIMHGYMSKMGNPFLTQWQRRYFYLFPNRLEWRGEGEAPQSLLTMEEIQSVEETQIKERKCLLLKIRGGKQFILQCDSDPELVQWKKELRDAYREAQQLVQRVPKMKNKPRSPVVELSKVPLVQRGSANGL
Sequence of AP-2 complex subunit beta (Homo sapiens) (P63010 whole entry, looked up, the tested form may be a part, one chain of several): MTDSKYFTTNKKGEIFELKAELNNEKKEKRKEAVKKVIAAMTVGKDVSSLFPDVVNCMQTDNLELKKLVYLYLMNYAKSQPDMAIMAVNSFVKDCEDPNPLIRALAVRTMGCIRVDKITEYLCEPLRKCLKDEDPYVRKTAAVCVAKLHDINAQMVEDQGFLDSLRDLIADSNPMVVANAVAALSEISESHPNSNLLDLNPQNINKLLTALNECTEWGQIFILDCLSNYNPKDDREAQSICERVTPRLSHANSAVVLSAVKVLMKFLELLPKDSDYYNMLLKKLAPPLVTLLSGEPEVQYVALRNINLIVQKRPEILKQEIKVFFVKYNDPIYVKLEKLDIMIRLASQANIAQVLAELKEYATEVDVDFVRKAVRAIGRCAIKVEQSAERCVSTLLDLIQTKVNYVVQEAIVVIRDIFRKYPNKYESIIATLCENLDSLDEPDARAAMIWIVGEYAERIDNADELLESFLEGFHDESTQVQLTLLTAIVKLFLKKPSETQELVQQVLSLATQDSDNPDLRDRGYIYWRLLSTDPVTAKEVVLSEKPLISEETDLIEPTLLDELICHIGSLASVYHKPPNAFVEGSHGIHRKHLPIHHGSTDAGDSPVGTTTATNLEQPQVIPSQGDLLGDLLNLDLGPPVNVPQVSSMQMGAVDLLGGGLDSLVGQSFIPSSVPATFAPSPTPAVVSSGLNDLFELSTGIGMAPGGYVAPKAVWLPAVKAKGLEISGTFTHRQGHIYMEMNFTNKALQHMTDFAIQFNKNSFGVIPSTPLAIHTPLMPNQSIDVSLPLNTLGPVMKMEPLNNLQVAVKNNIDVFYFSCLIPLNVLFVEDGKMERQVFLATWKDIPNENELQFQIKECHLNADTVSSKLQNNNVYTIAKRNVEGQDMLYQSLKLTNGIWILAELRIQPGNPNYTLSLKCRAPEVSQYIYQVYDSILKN
Sequence of ATP-binding cassette sub-family B member 6 (Homo sapiens) (Q9NP58 whole entry, looked up): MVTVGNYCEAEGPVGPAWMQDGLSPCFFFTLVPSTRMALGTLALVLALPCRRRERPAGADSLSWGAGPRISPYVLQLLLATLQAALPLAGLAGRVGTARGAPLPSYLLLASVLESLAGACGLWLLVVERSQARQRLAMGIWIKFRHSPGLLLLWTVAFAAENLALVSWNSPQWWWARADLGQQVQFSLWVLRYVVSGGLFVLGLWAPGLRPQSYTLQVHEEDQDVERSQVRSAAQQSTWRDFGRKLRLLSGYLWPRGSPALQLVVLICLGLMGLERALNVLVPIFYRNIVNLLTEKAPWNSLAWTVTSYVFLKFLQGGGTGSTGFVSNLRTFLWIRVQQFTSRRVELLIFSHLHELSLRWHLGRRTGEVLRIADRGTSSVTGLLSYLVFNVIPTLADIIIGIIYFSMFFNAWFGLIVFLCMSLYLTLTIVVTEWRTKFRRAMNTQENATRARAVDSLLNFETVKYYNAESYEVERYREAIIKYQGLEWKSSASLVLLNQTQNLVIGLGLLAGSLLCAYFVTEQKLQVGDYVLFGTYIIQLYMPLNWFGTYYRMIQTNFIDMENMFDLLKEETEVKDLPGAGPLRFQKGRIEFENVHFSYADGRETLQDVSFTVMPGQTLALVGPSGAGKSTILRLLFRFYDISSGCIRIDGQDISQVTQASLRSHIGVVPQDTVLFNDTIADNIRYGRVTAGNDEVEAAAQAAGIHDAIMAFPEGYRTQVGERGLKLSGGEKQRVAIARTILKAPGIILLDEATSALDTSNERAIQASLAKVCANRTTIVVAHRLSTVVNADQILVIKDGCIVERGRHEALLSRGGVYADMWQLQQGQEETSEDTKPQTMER
Sequence of Beta-2 adrenergic receptor (Homo sapiens) (P07550 whole entry, looked up): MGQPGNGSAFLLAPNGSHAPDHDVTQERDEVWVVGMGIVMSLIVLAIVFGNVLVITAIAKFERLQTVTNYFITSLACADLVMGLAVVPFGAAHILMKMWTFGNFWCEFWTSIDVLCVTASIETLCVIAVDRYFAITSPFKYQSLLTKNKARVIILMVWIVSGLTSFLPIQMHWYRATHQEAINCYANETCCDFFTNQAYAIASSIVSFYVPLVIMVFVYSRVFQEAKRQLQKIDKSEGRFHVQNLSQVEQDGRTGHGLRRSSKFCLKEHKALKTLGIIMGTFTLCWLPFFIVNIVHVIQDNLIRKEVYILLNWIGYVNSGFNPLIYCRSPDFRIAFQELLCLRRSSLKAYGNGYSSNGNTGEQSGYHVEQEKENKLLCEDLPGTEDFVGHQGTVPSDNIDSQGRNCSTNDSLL
Sequence of Integrin beta-1 (Homo sapiens) + Integrin alpha-4 (Homo sapiens) (P05556 whole entry, looked up): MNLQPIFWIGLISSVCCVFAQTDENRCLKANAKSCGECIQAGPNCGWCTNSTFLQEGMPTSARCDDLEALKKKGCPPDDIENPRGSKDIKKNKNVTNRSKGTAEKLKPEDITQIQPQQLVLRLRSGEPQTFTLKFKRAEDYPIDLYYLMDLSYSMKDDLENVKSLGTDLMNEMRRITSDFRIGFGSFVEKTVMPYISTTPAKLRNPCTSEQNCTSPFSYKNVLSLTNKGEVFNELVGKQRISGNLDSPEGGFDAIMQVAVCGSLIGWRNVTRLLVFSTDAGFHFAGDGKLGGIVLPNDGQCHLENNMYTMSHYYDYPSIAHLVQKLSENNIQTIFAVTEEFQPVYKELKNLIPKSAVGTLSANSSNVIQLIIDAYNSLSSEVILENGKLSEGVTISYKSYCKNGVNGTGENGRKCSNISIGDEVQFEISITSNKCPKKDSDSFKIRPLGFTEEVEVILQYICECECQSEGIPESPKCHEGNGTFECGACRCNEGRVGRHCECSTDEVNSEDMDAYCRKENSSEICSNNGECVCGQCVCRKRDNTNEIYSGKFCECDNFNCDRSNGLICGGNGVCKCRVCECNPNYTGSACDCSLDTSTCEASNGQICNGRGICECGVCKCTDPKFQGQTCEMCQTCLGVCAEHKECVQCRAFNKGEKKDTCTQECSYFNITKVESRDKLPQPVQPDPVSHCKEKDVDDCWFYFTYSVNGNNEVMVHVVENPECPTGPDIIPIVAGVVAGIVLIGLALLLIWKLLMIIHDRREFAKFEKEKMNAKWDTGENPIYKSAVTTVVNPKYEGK
Sequence of Integrin beta-1 (Homo sapiens) + Integrin alpha-4 (Homo sapiens) (P13612 whole entry, looked up): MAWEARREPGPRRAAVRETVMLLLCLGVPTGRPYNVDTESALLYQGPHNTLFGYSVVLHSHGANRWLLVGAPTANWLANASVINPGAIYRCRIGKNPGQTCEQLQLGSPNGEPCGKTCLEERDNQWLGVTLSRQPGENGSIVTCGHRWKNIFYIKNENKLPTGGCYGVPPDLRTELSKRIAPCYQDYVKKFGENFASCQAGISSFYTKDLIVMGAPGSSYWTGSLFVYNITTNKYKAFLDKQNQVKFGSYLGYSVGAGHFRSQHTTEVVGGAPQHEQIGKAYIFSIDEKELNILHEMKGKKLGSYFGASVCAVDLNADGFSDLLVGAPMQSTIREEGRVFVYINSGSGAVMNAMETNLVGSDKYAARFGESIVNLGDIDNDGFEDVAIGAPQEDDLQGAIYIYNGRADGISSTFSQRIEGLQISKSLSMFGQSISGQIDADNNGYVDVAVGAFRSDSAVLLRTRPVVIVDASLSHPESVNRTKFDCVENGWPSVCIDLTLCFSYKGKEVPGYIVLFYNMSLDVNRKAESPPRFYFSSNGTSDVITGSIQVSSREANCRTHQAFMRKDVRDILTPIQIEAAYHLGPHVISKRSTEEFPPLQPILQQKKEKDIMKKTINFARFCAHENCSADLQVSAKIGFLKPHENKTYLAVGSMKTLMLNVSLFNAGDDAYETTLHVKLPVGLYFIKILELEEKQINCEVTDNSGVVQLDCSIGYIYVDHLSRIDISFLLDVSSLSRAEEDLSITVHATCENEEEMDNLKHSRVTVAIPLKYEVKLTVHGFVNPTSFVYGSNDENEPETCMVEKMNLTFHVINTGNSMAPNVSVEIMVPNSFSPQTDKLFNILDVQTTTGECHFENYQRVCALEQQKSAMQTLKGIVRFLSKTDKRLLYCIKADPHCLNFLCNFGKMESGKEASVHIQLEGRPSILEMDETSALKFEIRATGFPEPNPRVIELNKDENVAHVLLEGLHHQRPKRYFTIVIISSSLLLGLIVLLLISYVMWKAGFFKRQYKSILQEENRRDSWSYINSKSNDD

Row | Structure (SMILES) | percent of DMSO control GFP [1] | GFP response vs DMSO [2] | percent response of DMSO control [3] | GFP response vs DMSO [4] | GFP response, % of DMSO [5] | double positive events [6] [%] | vesicle binding response [6] | inhibition [7] | superoxide response (% of plate) [8] | aptamer binding inhibition [9] | response [10] | inhibition [11] | response [12] | binding (% of control) [13] | efflux inhibition (fraction of control) [14] | inhibition [15] | differentiation response [16]
1 | O=C(CNC(=O)OCc1ccccc1)Oc1cc2oc(=O)cc(-c3ccccc3)c2cc1Cl | 97.5% (inactive) | 107% (inactive) | 111% (inactive) | 107% (inactive) | 71.1% (inactive) | 61.1 | 423% (inactive) | -0.27% (inactive) | 207% (inactive) | 8% (inactive) | -13.2% (inactive) | 12.8% (inactive) | -27.5% (inactive) | 103% (inactive) | -0.09 (inactive) | 1% (inactive) | -4% (inactive)
2 | O=C(CCCN1C(=O)/C(=C\c2cccs2)SC1=S)Nc1ccccn1 | 103% (inactive) | 99.7% (inactive) | 92.4% (inactive) | 99.1% (inactive) | 96.8% (inactive) | 61.7 | 154% (inactive) | -2.43% (inactive) | 115% (inactive) | 2% (inactive) | -9.49% (inactive) | -9.99% (inactive) | -5.78% (inactive) | 94% (inactive) | 0.35 (inactive) | -5% (inactive) | -7.5% (inactive)
3 | COc1cccc2c1OCC1COc3c(c(=O)n(C)c(=O)n3C)C21 (stereo not given) | 101% (inactive) | 108% (inactive) | 99.6% (inactive) | 130% (inactive) | 102% (inactive) | 64.4 | 201% (inactive) | 14.6% (inactive) | 95% (inactive) | -1% (inactive) | -9.55% (inactive) | 59.9% (active) | -4.7% (inactive) | 101% (inactive) | 0.08 (inactive) | 2% (inactive) | 13.6% (inactive)
4 | COc1cc(C(=O)Nc2ccc(N(C)C)cc2)c([N+](=O)[O-])cc1OC | 100% (inactive) | 104% (inactive) | 101% (inactive) | 104% (inactive) | 98.6% (inactive) | 63.5 | 224% (inactive) | -3.57% (inactive) | 101% (inactive) | 4% (inactive) | -1.8% (inactive) | 2.96% (inactive) | 0.28% (inactive) | 93.2% (inactive) | -0.2 (inactive) | 7% (inactive) | 4.15% (inactive)
5 | CC(=O)N(CCC1(c2ccc(C)cc2)CCOC(C(C)C)C1)Cc1ccco1 (stereo not given) | 93.9% (inactive) | 108% (inactive) | 116% (inactive) | 82% (inactive) | 96.6% (inactive) | 46.3 | 74.9% (active) | -16.8% (inactive) | 99.9% (inactive) | -4% (inactive) | -3.21% (inactive) | 3.24% (inactive) | -0.03% (inactive) | 99.6% (inactive) | 0.05 (inactive) | 9% (inactive) | -1.64% (inactive)
6 | O=C(NC1CCCCC1)c1cc2nc(-c3ccco3)cc(C(F)(F)F)n2n1 | 89.5% (inactive) | 106% (inactive) | 102% (inactive) | 78.7% (inactive) | 88.2% (inactive) | 43.2 | 158% (inactive) | -1.3% (inactive) | 111% (inactive) | 0% (inactive) | -19.4% (inactive) | 1.72% (inactive) | 8.07% (inactive) | 107% (inactive) | 0.09 (inactive) | 9% (inactive) | 20.5% (inactive)
7 | Cn1c([N+](=O)[O-])cnc1COC(N)=O | 92.8% (inactive) | 136% (inactive) | 103% (inactive) | 83.6% (inactive) | 88.9% (inactive) | 62.7 | 157% (inactive) | 8.4% (inactive) | 98.7% (inactive) | 4% (inactive) | 5.28% (inactive) | -5.93% (inactive) | -3.52% (inactive) | 105% (inactive) | -0.35 (inactive) | 11% (inactive) | -3.28% (inactive)
8 | Cc1nnc(SCC2=C(C(=O)O)N3C(=O)[C@@H](NC(=O)Cn4cnnn4)[C@H]3SC2)s1 | 100% (inactive) | 104% (inactive) | 100% (inactive) | 114% (inactive) | 112% (inactive) | 61.6 | 282% (inactive) | 15.9% (inactive) | 98.1% (inactive) | -1% (inactive) | -26.4% (inactive) | 6.15% (inactive) | -5.74% (inactive) | 93.4% (inactive) | -0.13 (inactive) | 1% (inactive) | -7.94% (inactive)
9 | Cc1onc(-c2c(Cl)cccc2Cl)c1C(=O)NC1C(=O)N2C1SC(C)(C)C2C(=O)O (stereo not given) | 99.7% (inactive) | 103% (inactive) | 100% (inactive) | 117% (inactive) | 113% (inactive) | 59.6 | 207% (inactive) | -6.23% (inactive) | 83.9% (inactive) | 0% (inactive) | -26.4% (inactive) | 5.02% (inactive) | -4.49% (inactive) | 103% (inactive) | 0 (inactive) | 3% (inactive) | -12.9% (inactive)
10 | CC1(C)CC(NC(=O)C23CCC(C)(C(=O)C2=O)C3(C)C)CC(C)(C)N1 (stereo not given) | 99% (inactive) | 112% (inactive) | 88.2% (inactive) | 116% (inactive) | 99.2% (inactive) | 65.1 | 166% (inactive) | 10.5% (inactive) | 96.1% (inactive) | 3% (inactive) | -4.74% (inactive) | -0.24% (inactive) | 6.45% (inactive) | 99.7% (inactive) | 0.19 (inactive) | 13% (inactive) | 12% (inactive)
